This experiment can be described thus: PubChem AID 1788. Particulars: MDS Pharma lead profiling panel, radioligand binding; GABAA central (rat), Flunitrazepam site; at 10 µM; active compounds read high.

These results are taken from PubChem BioAssay AID1788 (Vanderbilt High Throughput Screening Facility, 2009).

Activity calls are given as the source filed them. The rule behind the calls is not given here.

The term inhibition denotes the relative decrease from the control value, in per cent. As to `CCOC(=O)N1CCC(NCCNC(=O)c2ccccc2C)CC1`, the inhibition was -12% (inactive).
